From PubChem BioAssay AID1159580 (chemical genetic matrix, 2015)
Among all 5,500 compounds or so, about 2,000 (36%) were called active. Not shown: some 18% with an inconclusive outcome. Cut-off read from the data, not from the text of the source: active = normalized growth mostly below about 0.91 (no sharp cut-off); inconclusive = no clear call, values can overlap the other calls; inactive = mostly above about 0.92. This is one part of the list.

Experiment: chemical genetic growth profiling, strain panel (AID 1159580);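 note: tested at 20 µM; growth read once vehicle control cultures reached saturation at 30 °C; 1 = growth at the plate median or of vehicle wells; lower values mean less growth of the strain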
Conditions: S. cerevisiae deletion strains, growth OD

Measured: normalized growth

O=C(O)[C@H]1/C(=C/CO)O[C@@H]2CC(=O)N21
inactive: locus YAL021C, strain ccr4, hits give low values 0.992 | locus YAL026C, strain drs2, hits give low values 0.991 | locus YAL030W, strain snc1, hits give low values 0.992 | locus YBL061C, strain skt5, hits give low values 0.955 | locus YBR009C, strain hhf1, hits give low values 1.01 | locus YBR023C, strain chs3, hits give low values 0.978 | locus YBR171W, strain sec66, hits give low values 0.983 | locus YBR231C, strain swc5, hits give low values 1.02 | locus YBR279W, strain paf1, hits give low values 0.976 | locus YCL011C, strain gbp2, hits give low values 1.02 | locus YCL016C, strain dcc1, hits give low values 0.972 | locus YCL069W, strain vba3, hits give low values 0.986 | locus YCR088W, strain abp1, hits give low values 0.986 | locus YDL005C, strain med2, hits give low values 0.971 | locus YDL040C, strain nat1, hits give low values 0.982 | locus YDR001C, strain nth1, hits give low values 0.981 | locus YDR069C, strain doa4, hits give low values 1.01 | locus YDR137W, strain rgp1, hits give low values 0.982 | locus YDR159W, strain sac3, hits give low values 0.97 | locus YDR195W, strain ref2 0.96 | locus YDR297W, strain sur2, hits give low values 1 | locus YDR334W, strain swr1, hits give low values 0.988 | locus YDR335W, strain msn5, hits give low values 0.976 | locus YDR392W, strain spt3, hits give low values 0.883 | locus YEL003W, strain gim4, hits give low values 1 | locus YEL037C, strain rad23, hits give low values 0.985 | locus YEL061C, strain CIN8 (second series), hits give low values 0.986 | locus YER015W, strain faa2, hits give low values 0.996 | locus YER016W, strain bim1, hits give low values 0.957 | locus YER111C, strain swi4, hits give low values 0.973 | locus YER155C, strain BEM2 (second series), hits give low values 0.999 | locus YFR010W, strain ubp6, hits give low values 1.02 | locus YGL167C, strain pmr1, hits give low values 0.986 | locus YGL173C, strain kem1, hits give low values 0.997 | locus YGL227W, strain vid30, hits give low values 0.971 | locus YGL240W, strain doc1, hits give low values 1.01 | locus YGL253W, strain hxk2, hits give low values 0.959 | locus YHR013C, strain ard1, hits give low values 0.957 | locus YHR027C, strain rpn1, hits give low values 0.992 | locus YHR030C, strain SLT2, hits give low values 0.964 | locus YHR079C, strain IRE1, hits give low values 0.959 | locus YHR142W, strain chs7, hits give low values 0.959 | locus YJL092W, strain hpr5, hits give low values 0.999 | locus YJL095W, strain BCK1 (second series), hits give low values 1 | locus YJL095W, strain BCK1, hits give low values 0.991 | locus YJL115W, strain asf1, hits give low values 0.983 | locus YJL129C, strain trk1, hits give low values 0.941 | locus YJL154C, strain vps35, hits give low values 0.982 | locus YJL164C, strain tpk1, hits give low values 0.993 | locus YJL166W, strain qcr8, hits give low values 1.03 | locus YJL187C, strain SWE1, hits give low values 0.995 | locus YJR066W, strain TOR1, hits give low values 0.936 | locus YKL160W, strain elf1, hits give low values 0.955 | locus YKR026C, strain gcn3, hits give low values 0.99 | locus YKR091W, strain srl3, hits give low values 0.986 | locus YLL001W, strain dnm1, hits give low values 0.984 | locus YLL026W, hits give low values 0.987 | locus YLL041C, strain sdh2, hits give low values 1.02 | locus YLR027C, strain aat2, hits give low values 1 | locus YLR113W, strain HOG1, hits give low values 0.974 | locus YLR221C, strain rsa3, hits give low values 1.01 | locus YLR258W, strain gsy2, hits give low values 1 | locus YLR262C, strain YPT6 (second series), hits give low values 1.02 | locus YLR320W, strain mms22, hits give low values 1.01 | locus YLR342W, strain FKS1, hits give low values 0.965 | locus YLR357W, strain rsc2, hits give low values 0.931 | locus YLR370C, strain arc18, hits give low values 0.972 | locus YLR384C, strain iki3, hits give low values 0.98 | locus YML120C, strain ndi1, hits give low values 0.997 | locus YMR058W, strain fet3, hits give low values 0.993 | locus YMR125W, strain sto1, hits give low values 0.954 | locus YMR129W, hits give low values 0.981 | locus YMR205C, strain PFK2, hits give low values 0.99 | locus YMR231W, strain pep5, hits give low values 0.983 | locus YNL071W, strain lat1, hits give low values 0.996 | locus YNL183C, strain NPR1, hits give low values 0.952 | locus YNL209W, strain ssb2, hits give low values 0.98 | locus YNL248C, strain rpa49, hits give low values 0.935 | locus YNL322C, strain KRE1 (second series), hits give low values 0.973 | locus YNR049C, strain mso1, hits give low values 0.972 | locus YOR001W, strain rrp6, hits give low values 1.03 | locus YOR070C, strain gyp1, hits give low values 0.994 | locus YOR080W, strain dia2, hits give low values 0.988 | locus YOR083W, strain WHI5, hits give low values 0.909 | locus YOR106W, strain vam3, hits give low values 0.952 | locus YOR231W, strain MKK1, hits give low values 0.987 | locus YOR265W, strain rbl2, hits give low values 0.993 | locus YOR270C, strain vph1, hits give low values 1 | locus YOR290C, strain snf2, hits give low values 0.986 | locus YPL051W, strain arl3, hits give low values 0.979 | locus YPL078C, strain atp4, hits give low values 0.967 | locus YPL106C, strain sse1, hits give low values 0.979 | locus YPL240C, strain hsp82, hits give low values 1.01 | locus YPL256C, strain CLN2, hits give low values 0.959
